Results: PubChem BioAssay AID686979 (National Center for Advancing Translational Sciences (NCATS), 2013)
In all, about 420,000 compounds went through this assay and about 50,000 (12%) were called active. About 26% were inconclusive and are not listed. Calls come from the whole dose curve; as a rule, active = well fitted inhibition curve with a large enough effect; inconclusive = small, poorly fitted or top-dose-only effect; inactive = flat fitted curve, though single readings scatter. The entries come from a sample that favours actives as a whole. Where a call stands in place of a potency, no number is given.

Experiment: qHTS for Inhibitors of human tyrosyl-DNA phosphodiesterase 1 (TDP1): qHTS in cells in presence of CPT; note: nearly all actives have a fitted effect of over 55% in size
Conditions: chicken DT40 Tdp1-/-;hTDP1 cells + 20 nM CPT, ATP luminescence, 48 h; series mostly up to 46.2 µM
In short: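 Chicken DT40 Tdp1-/- cells stably complemented with human TDP1 were seeded at 400 cells/well in medium containing 20 nM camptothecin, exposed to pin-transferred compounds, and grown at 37 °C for at least 48 hr. Viability was read as ATP luminescence.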
Potency is the fitted concentration of half-maximal effect.

| Structure (SMILES) | Potency |
| --- | --- |
| O=C(Nc1ccc2c(c1)OCO2)c1cc(-c2cccc(Cl)c2)on1 | inactive |
| Cc1ccn2c(Nc3ccc4c(c3)OCCO4)c(-c3ccc(C)s3)nc2c1 | inactive |
| Cc1c(NC(=O)CSc2nnnn2-c2ccc(C(=O)O)cc2)c(=O)n(-c2ccccc2)n1C | inactive |
| NS(=O)(=O)c1ccc(Nc2nc(-c3ccccc3)cs2)cc1 | inactive |
| COc1cc2c(cc1CNC[C@H]1O[C@@H](n3cnc(C(N)=O)n3)[C@H](O)[C@@H]1O)OCO2 | inactive |
| COc1ccccc1C(=O)Nc1c(C(=O)Nc2ccc(C)cc2)oc2ccccc12 | 20.6 µM (active) |
| COc1ccccc1N(CC(=O)Nc1ccc(C(F)(F)F)cc1)S(C)(=O)=O | inactive |
| CCOC(=O)C1CCCN(C(=O)c2ccc(C)c(F)c2)CC1 (stereo not drawn) | inactive |
| O=C(NCCC1=CCCCC1)C1CCN(Cc2cnn(-c3ccccc3)c2-n2cccc2)CC1 | 23.1 µM (active) |
| C(=Nc1ccc(/C=C/c2ccnc3ccccc23)cc1)Nc1ccc(/C=C/c2ccnc3ccccc23)cc1 | 10 µM (active) |
| Cn1c(=O)[nH]c(=O)c2c1nc(NCCc1ccccc1)n2Cc1ccc(F)cc1 | 23.1 µM (active) |
| Oc1ccc(CN2CCN(c3ncccn3)CC2)cc1 | inactive |
| O=C(c1ccncc1)N1CCC2(CCCN(C(c3ccccc3)c3ccccc3)C2)CC1 | 16.4 µM (active) |
| C=CCOc1cccc(CNCc2cccnc2)c1 | inactive |
| CC1CCc2c(sc3nc4n(c(=O)c23)CCS4)C1 (stereo not drawn) | inactive |
| CCNC(=O)CC1C(=O)N(c2ccc(F)cc2)C(=O)N1Cc1ccc(C)cc1 (stereo not drawn) | inactive |
| CC1CCCCN1CCCNC(=O)Cn1ncc2c([nH]c3ccccc32)c1=O (stereo not drawn) | inactive |
| CCOc1ccc(NCCC(=O)c2ccc3c(c2)OCO3)cc1 | 25.9 µM (active) |
| CCOC(=O)c1ccc(Nc2cc(C)nc3nc(C)nn23)cc1 | inactive |
| Cc1c(-c2ccccc2)nc(N)c(C#N)c1-c1cccs1 | inactive |
| Fc1cccc(Cc2noc(CN3CCN(c4cnccn4)CC3)n2)c1 | inactive |
| CC(NC(=S)NC1CCCCC1)C(c1ccccc1)N1CCOCC1 (stereo not drawn) | inactive |
| Cc1c(C(=O)NNC(=O)c2ccncc2)oc2ccccc12 | inactive |
| O=C(CS(=O)(=O)c1cn(Cc2cccc(F)c2)c2ccccc12)N1CCCCC1 | inactive |
| COc1ccc(OCC(=O)N2CCN(C(=O)COc3ccccc3)CC2)cc1 | inactive |
| Cc1ccc(C)c(N2CCN(C(=O)CN3C(=O)COc4ccc(S(=O)(=O)N5CCCCCC5)cc43)CC2)c1 | 16.4 µM (active) |

| Structure (SMILES) | Potency |
| --- | --- |
| CCN1CCN(C(=O)N(Cc2ccc(Cl)cc2)S(=O)(=O)c2ccc(C)cc2)CC1 | inactive |
| COCCNC(=O)c1snc2ccc(Cl)cc12 | inactive |
| O=C(CSc1ccc(-c2cccs2)nn1)Nc1ccccc1F | inactive |
| CCCN(CCC)CCNC(=O)c1ccc2c(c1)NC(=O)C(CS(=O)(=O)Cc1cccc(Br)c1)N2 (stereo not drawn) | inactive |
| Cc1ccc2occ(/C=N/NC(=O)c3ccccc3C)c(=O)c2c1 | 16.4 µM (active) |
| CCOc1ccc(NC(=S)N2CCCCCC2)cc1 | inactive |
| CS(=O)(=O)n1nc(-c2ccccc2)nc1NCc1ccco1 | inactive |
| CCOc1ccccc1NC(=O)C1CCCN(C(=O)Nc2ccccc2)C1 (stereo not drawn) | inactive |
| O=C(Cc1ccccc1)Nc1cccc(NC(=O)c2ccccc2)c1 | inactive |
| C=CCOc1ccc(/C=C/C(=O)OC(C)C(=O)Nc2ccc(NC(C)=O)cc2)cc1 (stereo not drawn) | inactive |
| COCCN(CCOC)c1nc(N)c2c(N)nc3c(c2c1C#N)CC(=O)N3Cc1ccc(Cl)cc1 | inactive |
| COC(=O)c1c(NC(=O)COC(=O)[C@@H](NS(=O)(=O)c2ccccc2)C(C)C)sc2c1CCC2 | 18.4 µM (active) |
| COC(=O)[C@]1(C)N[C@H](CN(C)C(=O)c2ccc(C(C)(C)C)cc2)[C@@H]2C(=O)N(C)C(=O)[C@@H]21 | inactive |
| O=C(COC(=O)C1(c2ccc(F)cc2)CCCC1)N1CCNC1=O | inactive |
| Cc1ccc(C)c(Oc2c(C(F)(F)F)oc3c(CN4CCN(C)CC4)c(O)ccc3c2=O)c1 | 23.1 µM (active) |
| COc1cccc(C(=O)CC(=O)C(=O)Nc2ccc([N+](=O)[O-])cc2C)c1 | 23.1 µM (active) |
| CCOC(=O)c1ccc(NC(=S)N2CCCC2)cc1 | inactive |
| COc1ccc(NC(=O)CCNC(=O)Cn2ccc3ccccc3c2=O)c(OC)c1 | inactive |
| COc1ccc(CN2[C@@H](CC(=O)O)c3cc(F)ccc3S2(=O)=O)cc1 | inactive |
| C=CCN(CC=C)S(=O)(=O)c1ccc(C(=O)Nc2sc3c(c2C(N)=O)CCCCC3)cc1 | 13 µM (active) |
| C=CCC1=C/C(=C\c2c(N)n3nc(CC(=O)N4CCOCC4)sc3nc2=O)C=C(OC)C1=O | inactive |
| Cc1nnc(NC(=O)/C=C/c2ccco2)s1 | inactive |
| COc1cc(OC)cc(C(=O)NNC(=O)CCOc2ccccc2OC)c1 | inactive |
| COc1ccc2oc(C(=O)NCC(Cc3ccccc3)N(C)C)c(C)c2c1 (stereo not drawn) | inactive |
| COc1ccc(-c2c(C)c3ccc(O)c(CN4CCN(C)CC4)c3oc2=O)cc1OC | inactive |
| COCCn1c(N)c(NCc2ccccc2)c(=O)[nH]c1=O | inactive |

| Structure (SMILES) | Potency |
| --- | --- |
| CCN(CC)CCN1C(=O)C2C(C(=O)Nc3ccc(Br)cc3)C3C=CC2(O3)C1C(=O)NC1CCCCC1 (stereo not drawn) | inactive |
| Cc1cc(NC(=O)CSc2nnc(-c3ccco3)n2N)no1 | inactive |
| COc1ccc(C(=O)OCc2cc(=O)n3ccsc3n2)cc1F | inactive |
| COc1ccc(C(C(=O)NCc2ccccc2)n2c(=O)c(-c3ccccc3)nc3ccccc32)cc1 (stereo not drawn) | 14.6 µM (active) |
| Cc1ccc(-c2ccc(=O)n(CC(=O)NCCCN3CCCCC3)n2)cc1 | inactive |
| C=CCN1CN(S(=O)(=O)c2ccc(OC)cc2)c2nc3ccccc3nc21 | inactive |
| O=C(CCc1ccccc1)NNC(=O)c1ccc(Br)cc1 | inactive |
| Cc1cccc(NC(=O)c2cccc(S(=O)(=O)N3CCCC3)c2)n1 | inactive |
| COc1ccc(N2CCN(C(=O)CN3C(=O)COc4ccccc43)CC2)cc1 | inactive |
| CCOC(=O)c1sc(NC(=O)C2CSC3(C)CCC(=O)N23)nc1C (stereo not drawn) | inactive |
| COC(C/C=C/C(=O)[C@@H](C)OCc1ccccc1)OC | 18.4 µM (active) |
| Cc1csc(=O)n1CCC(=O)OCC(=O)Nc1ccc(N2CCOCC2)cc1 | inactive |
| O=C(N/N=C/c1ccc(OCc2ccccc2)cc1)c1ccc(O)cc1 | inactive |
| CCN1C(=O)[C@H]2[C@@H](c3ccc(SC4CCCCC4)c(OC)c3)N[C@@](Cc3ccccc3)(C(=O)OC)[C@H]2C1=O | 16.4 µM (active) |
| O=C1NC[C@@H](Cc2ccc(O)cc2)N(CCc2cccc(F)c2)C1=O | inactive |
| COc1ccc(C)cc1NC(=O)NCCCCc1ccccc1 | inactive |
| COc1ccc(S(=O)(=O)N2CCOC2CNC(=O)C(=O)NCc2ccc(F)cc2)cc1 (stereo not drawn) | inactive |
| CC(=O)c1ccc(N2C(=NC(=O)C(C)C)SC3CS(=O)(=O)CC32)cc1 (stereo not drawn) | inactive |
| N#CCC(=O)N/N=C/c1cn(Cc2ccc3ccccc3c2)c2ccccc12 | 5.8 µM (active) |
| O=C(O)CN1c2cccc3cccc(c23)S1(=O)=O | inactive |
| CC1CCCCC12NC(=O)N(CC(=O)N1CCN(c3ccccc3)CC1)C2=O (stereo not drawn) | inactive |
| COc1ccc(C(=O)Nc2ccnn2C2CCN(Cc3ccncc3)CC2)cc1 | inactive |
| COc1ccc(N2CCN(C(=O)CNS(=O)(=O)c3ccc(C)c(C)c3)CC2)cc1 | inactive |
| O=S1(=O)CC(N2CCSCC2)CN1Cc1cn(Cc2cccc(Cl)c2)nn1 (stereo not drawn) | inactive |
| O=C(OCc1nnc(-c2ccccc2)o1)c1ccc2c(c1)C(=O)N(CCc1ccccc1)C2=O | inactive |
| CCN(CC)c1ccc2oc(=O)c(C)nc2c1 | 5.17 µM (active) |

| Structure (SMILES) | Potency |
| --- | --- |
| CC(O)c1nc2ccccc2n1Cc1ccc([N+](=O)[O-])cc1 (stereo not drawn) | inactive |
| COc1cc2ccccc2cc1C(=O)Nc1ccc(N2CCOCC2)cc1 | inactive |
| CCc1ccc(CN(C)C(=O)CCc2nnc(-c3ccc(-c4ccccc4)cc3)o2)nc1 | 18.4 µM (active) |
| COC(=O)CNS(=O)(=O)c1ccc(Cc2ccc(S(=O)(=O)NCC(=O)OC)cc2)cc1 | inactive |
| CC(=O)c1cc(-c2ccccc2)n(CC(=O)NC2CCCCC2)c1C | inactive |
| N#CCC(=O)NC1CCC(CC2CCC(NC(=O)CC#N)CC2)CC1 (stereo not drawn) | inactive |
| CCOC(=O)c1ccccc1NC(=O)COC(=O)CCC(=O)N1CCOCC1 | inactive |
| COc1ccc(C(=O)Nc2cc(C)ccc2NC(=O)COc2ccccc2)cc1 | inactive |
| COc1ccc(CN2CC(C(=O)NCCc3ccc(Cl)cc3)CC2=O)cc1 (stereo not drawn) | inactive |
| O=c1[nH]c(/C=C\c2cccc(C(F)(F)F)c2)nc(O)c1[N+](=O)[O-] | inactive |
| Cc1cc(C)n(-c2c(F)c(F)c(COC(=O)c3ccccc3)c(F)c2F)n1 | inactive |
| Brc1ccccc1C1N=C(c2ccccc2)NO1 (stereo not drawn) | inactive |
| Cc1ccc(Cn2cc(CCC(=O)NCc3ccc(OC(C)C)cc3)c3ccccc32)cc1 | 23.1 µM (active) |
| c1csc(-c2nc(-c3ccncc3)no2)c1 | inactive |
| O=C(Nc1cccc(C(=O)N2CCCC2)c1)c1ccccc1 | inactive |
| COC(=O)c1ccc(-c2c(-c3ccccc3)ncc3cc(OC)c(OC)cc23)cc1 | 20.6 µM (active) |
| CCn1c(SC)nc(O)c(C(c2ccc(OC)c(O)c2)c2c(O)nc(SC)n(CC)c2=O)c1=O | inactive |
| O=C(NC(=O)c1ccccc1N1CCCCC1)Nc1ccc(Br)cc1 | inactive |
| CNC(=O)C[C@H]1C(=O)N(c2ccc(OC)cc2)C[C@@H]1Cc1ccccc1 | inactive |
| COc1ccc2ccn(C)c2c1 | inactive |
| CCCCNc1ccc(-c2nc(-c3ccncc3)no2)cc1[N+](=O)[O-] | inactive |
| CCNC(=O)CCc1nc(-c2ccc(C(C)(C)C)cc2)no1 | 16.4 µM (active) |
| CC(=O)Oc1ccc(C(C)=O)c2c1OCCO2 | inactive |
| Cc1nn(Cc2ccc(F)cc2)c(C)c1NC(=O)c1cccnc1Cl | inactive |
| CC(=O)c1ccccc1NC(=O)COC(=O)C1COc2ccccc2O1 (stereo not drawn) | inactive |
